Screening data deposited in PubChem by National Center for Advancing Translational Sciences (NCATS).
LDHA block – qHTS assay for inhibitors of human lactate dehydrogenase; activity change, % (values are at about 110 or 230 µM); 480,000 tested, 0.15% active; purified LDHA, NADH/diaphorase-resazurin fluorescence; hits give low values; L-lactate dehydrogenase A chain (Homo sapiens), P00338; in the data active = activity change below about -30%; inconclusive = mostly about -25% to -30%;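 note: plate controls were DMSO wells for no effect and wells without enzyme for full effect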
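Enzyme activity of human lactate dehydrogenase 5 (2 nM; 0.06 mM NADH, 0.2 mM pyruvate, 5 min, RT) is measured via a resazurin/diaphorase fluorescence readout of residual NADH.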
RORg inh – qHTS for inhibitors of ROR gamma transcriptional activity. Nuclear receptor ROR-gamma (Mus musculus), P51450. Drosophila S2 Gal4-RORgamma UAS-luciferase reporter, 20 h. Potency, µM (series often up to 53.6 µM), inactives show top-dose activity change, negative = inhibition, hits mostly inhibitors. 310,000 tested, 5.4% active; note: potency is the fitted concentration of half-maximal effect; nearly all actives have a fitted effect of over 60% in size
Target sequence (P51450 whole entry, looked up, the tested form may be a part): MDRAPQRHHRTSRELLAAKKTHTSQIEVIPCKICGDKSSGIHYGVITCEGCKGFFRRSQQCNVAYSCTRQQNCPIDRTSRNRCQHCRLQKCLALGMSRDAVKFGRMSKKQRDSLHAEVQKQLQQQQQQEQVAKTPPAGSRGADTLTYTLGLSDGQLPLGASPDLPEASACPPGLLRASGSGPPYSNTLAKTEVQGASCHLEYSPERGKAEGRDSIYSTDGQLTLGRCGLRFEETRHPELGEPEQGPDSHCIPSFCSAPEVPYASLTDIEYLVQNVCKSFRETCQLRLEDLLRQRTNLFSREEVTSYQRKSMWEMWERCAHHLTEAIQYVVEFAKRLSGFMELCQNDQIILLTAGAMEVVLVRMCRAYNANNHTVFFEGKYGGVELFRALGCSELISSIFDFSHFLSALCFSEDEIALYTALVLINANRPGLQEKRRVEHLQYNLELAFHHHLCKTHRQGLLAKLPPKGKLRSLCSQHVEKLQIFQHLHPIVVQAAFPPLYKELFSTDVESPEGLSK
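Stable Schneider cell line, Gal4 DNA-binding domain fused to ROR gamma, UAS-luciferase. Cmpd 1 hr RT → CuSO4 700 uM final → 20 hr RT → luciferase reagent 10 min → luminescence.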
IL1B secr inh – qHTS for Inhibitors of Inflammasome Signaling: IL-1-beta AlphaLISA Primary Screen. THP-1 LPS/ATP IL-1B secretion, AlphaLISA, 16 h; hits give low values. activity change, % at 57.5 µM. 360,000 tested, 4.7% active; in the data active = activity change below about -50%; inconclusive = mostly about -30% to -49%
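THP-1 cells pretreated 1 hr with compounds (up to 57.5 uM final), then stimulated with LPS (250 ng/mL final) plus ATP (1.25 mM final); secreted IL-1B measured by AlphaLISA after 16 hr, decreased signal indicating inhibition.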
Gal4-VP16 FLuc – VP16 counterscreen qHTS for inhibitors of ROR gamma transcriptional activity; Drosophila S2 Gal4-VP16 UAS-luciferase, luminescence, 20 h; Potency, µM (highest dose often 53.6 µM), inactives show top-dose activity, negative = inhibition, hits mostly inhibitors; 310,000 tested, 3.5% active; AID 2546, 2010;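 note: Gal4-VP16 expression switched on by copper sulfate through the metallothionein promoter; potency is the fitted concentration of half-maximal effect; nearly all actives have a fitted effect of over 50% in size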
DT40 TDP1 CPT – qHTS for Inhibitors of human tyrosyl-DNA phosphodiesterase 1 (TDP1): qHTS in cells in presence of CPT; chicken DT40 Tdp1-/-;hTDP1 cells + 20 nM CPT, ATP luminescence, 48 h; Potency, µM (series often up to 46.2 µM), inactives show at the top dose activity change, negative = growth inhibition, usual class: inhibitors; 420,000 tested, 12% active; AID 686979, 2013; note: potency is the fitted concentration of half-maximal effect; nearly all actives have a fitted effect of over 55% in size
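Chicken DT40 Tdp1-/- cells complemented with human TDP1, 400 cells/well, exposed to compounds plus 20 nM camptothecin for at least 48 h at 37 C; viability read as ATP content by CellTiter-Glo luminescence.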
DT40 TDP1 no CPT – qHTS for Inhibitors of human tyrosyl-DNA phosphodiesterase 1 (TDP1): qHTS in cells in absence of CPT; Potency, µM (titrated, usually from 46.2 µM), inactives show at the top dose activity change, negative = growth inhibition, most hits filed as inhibitors; 420,000 tested, 15% active; DT40 Tdp1-/- hTDP1 cells, no CPT, ATP luminescence, 48 h; AID 686978, 2013; note: potency is the fitted concentration of half-maximal effect; nearly all actives have a fitted effect of over 55% in size
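No-CPT arm: Tdp1-/-;hTDP1 DT40 cells (400/well) plus compounds, incubated ≥48 hr at 37 °C. Readout CellTiter-Glo luminescence.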
The depositor's hits bear a star; [ ] = remark or other dose. This is a sample that favours compounds with a hit; in the whole collection about 18% have one here. Unless noted, calls come from the whole dose curve; as a rule, active = well fitted curve in the direction sought with a large enough effect; inconclusive = small, poorly fitted or top-dose-only effect, or another doubt; inactive = no such curve, though single readings can be large; an effect the other way counts as inactive or inconclusive. Unless noted, % is set by controls: 0 for no effect and ±100 for the full control effect.

`COC(=O)c1ccc(COC(=O)C23CC4CC(CC(O)(C4)C2)C3)cc1` gave LDHA block -6.
CCCCN(C)C(=O)C1CCC(CNS(=O)(=O)c2ccc3c(c2)CC(C)N3C(=O)C2CC2)CC1 (stereo unspecified) was read as LDHA block 1, RORg inh inconclusive, IL1B secr inh -12, Gal4-VP16 FLuc inconclusive, DT40 TDP1 CPT 10µM* and DT40 TDP1 no CPT 23µM*.
`COc1ccc(CCNC(=O)/C=C/c2ccc(OC)c(S(=O)(=O)N3CCOCC3)c2)cc1` gave LDHA block -12, RORg inh -2%, IL1B secr inh 12, Gal4-VP16 FLuc 6%, DT40 TDP1 CPT inconclusive and DT40 TDP1 no CPT 5.8µM*.
For Cc1nc2nc(C)n(CCN3CCOCC3)c(=O)c2c(-c2cccc([N+](=O)[O-])c2)c1C(=O)CCCCCCCCCCN1CCC(c2ccccc2)(c2ccccc2)CC1 the results were LDHA block 0, IL1B secr inh -99*, DT40 TDP1 CPT inconclusive and DT40 TDP1 no CPT inconclusive.
For Cc1cc(Cl)ccc1OCCCC(=O)N1CCN(S(=O)(=O)c2ccccc2)CC1 the results were LDHA block 1, IL1B secr inh -87*, DT40 TDP1 CPT inconclusive and DT40 TDP1 no CPT inconclusive.
O=C(COC(=O)c1ccc(Cl)c(S(=O)(=O)N2CCCC2)c1)NCc1ccccc1 was read as LDHA block -4, IL1B secr inh 19, DT40 TDP1 CPT inconclusive and DT40 TDP1 no CPT -29%.
For CCOC(=O)C1C(=O)C=C(c2cccs2)CC1c1ccc(CC)cc1 (stereo unspecified) the results were LDHA block 0.
`COc1ccc(-n2cc(C(=O)NC(C)c3ccccc3)c3ccccc3c2=O)cc1` (stereo unspecified) gave LDHA block -3, DT40 TDP1 CPT 18µM* and DT40 TDP1 no CPT inconclusive.
CCCSc1nc(=S)n(Cc2ccccc2)c(C)c1C(C)=O was read as LDHA block -2, RORg inh 14µM*, IL1B secr inh -3, Gal4-VP16 FLuc inconclusive, DT40 TDP1 CPT -20% and DT40 TDP1 no CPT 23µM*.
Screening CSc1nc2ccccc2n1CC(=O)Nc1cc(C(F)(F)F)ccc1N1CCOCC1 returned LDHA block 1, RORg inh 24%, IL1B secr inh 0, Gal4-VP16 FLuc 2%, DT40 TDP1 CPT 21µM* and DT40 TDP1 no CPT 16µM*.
For COc1ccc(Cl)cc1N=Cc1c(O)c2ccccc2oc1=O the results were LDHA block 1, IL1B secr inh 6, DT40 TDP1 CPT 16µM* and DT40 TDP1 no CPT inconclusive.
Cc1ccc(NC(=O)CCN2CCN(C)CC2)cc1 was read as LDHA block -1, RORg inh inconclusive, IL1B secr inh -4, Gal4-VP16 FLuc -6%, DT40 TDP1 CPT 10% and DT40 TDP1 no CPT -23%.
`Cc1cc(N2CCCCC2)nc(SCC(=O)c2ccccc2)n1` gave LDHA block 3, RORg inh -7%, IL1B secr inh -27, Gal4-VP16 FLuc 20%, DT40 TDP1 CPT inconclusive and DT40 TDP1 no CPT 12µM*.
`CN1CCN(c2ncnc3ccc(-c4ccoc4)cc23)CC1` gave RORg inh -22%, Gal4-VP16 FLuc -7%, DT40 TDP1 CPT 12µM* and DT40 TDP1 no CPT 23µM*.
`O=C(CSc1nnnn1-c1ccccc1)Nc1ccc(Cl)cc1` gave LDHA block -4, RORg inh 7%, IL1B secr inh -17, Gal4-VP16 FLuc -2%, DT40 TDP1 CPT -7% and DT40 TDP1 no CPT -23%.
For COc1cc2ccccc2cc1C(=O)Nc1ccccc1N1CCN(S(C)(=O)=O)CC1 the results were LDHA block -5, RORg inh 9%, IL1B secr inh -15, Gal4-VP16 FLuc -3%, DT40 TDP1 CPT 21µM* and DT40 TDP1 no CPT 21µM*.
`COc1ccccc1CNC(=O)CSc1ncc2c(n1)-c1ccc(Cl)cc1N(Cc1ccccc1)S2(=O)=O` gave LDHA block 2, DT40 TDP1 CPT inconclusive and DT40 TDP1 no CPT inconclusive.
Screening Cc1ccccc1N1CC(=O)N(c2ccccc2C)CC1=O returned LDHA block -3, RORg inh -25%, IL1B secr inh 24, Gal4-VP16 FLuc 12%, DT40 TDP1 CPT -5% and DT40 TDP1 no CPT -14%.
Screening CC(C)CC(=O)N1CCN(Cc2ccc(Cl)cc2)CC1 returned LDHA block -11, RORg inh -7%, IL1B secr inh -18, Gal4-VP16 FLuc -6%, DT40 TDP1 CPT -3% and DT40 TDP1 no CPT inconclusive.
For CCn1c(=O)cc(OCC(=O)N2CCc3ccccc32)c2ccccc21 the results were LDHA block -4, RORg inh -8%, IL1B secr inh -23, Gal4-VP16 FLuc 12%, DT40 TDP1 CPT -2% and DT40 TDP1 no CPT -14%.
For Cc1ccccc1OCCC(=O)OCC(=O)N1CCN(S(=O)(=O)c2ccc(Cl)cc2)CC1 the results were LDHA block -6, IL1B secr inh 12, DT40 TDP1 CPT -12% and DT40 TDP1 no CPT -26%.
`c1ccc(CN2CCC(NCc3c[nH]c4ccccc34)C2)cc1` (stereo unspecified) gave LDHA block -6.
`COc1ccc2nc(C)cc(Nc3ccc(Cl)c(Cl)c3)c2c1` gave LDHA block -9, DT40 TDP1 CPT 2.1µM* and DT40 TDP1 no CPT 1.8µM*.
Cc1ccc(NC2=NCC(Cc3ccc(Br)cc3)S2)cc1 (stereo unspecified) was read as LDHA block -7, RORg inh 13µM*, IL1B secr inh -96*, Gal4-VP16 FLuc inconclusive, DT40 TDP1 CPT inconclusive and DT40 TDP1 no CPT inconclusive.
Screening Cc1ccccc1C(=O)/C=C/c1cccnc1 returned LDHA block 9.
Screening O=c1cc(CN2CCN(CCO)CC2)c2cc(Cl)c(O)cc2o1 returned LDHA block -1.
